# Experiments:
# Assay in all cases: DAPPL (digital affinity profiling via proximity ligation, sequencing); 10 mM Tris-HCl pH 7.5, 50 mM NaCl, 1 mM DTT, 4% glycerol, room temperature, 30 min; GST-TFs on glutathione beads, 16-mer random dsDNA library, 0.1% formaldehyde crosslink after washing; high values mean tight binding
# [1] = molecular target: T1, FLI1 (Homo sapiens, UniProt Q01543 1-452); settings: protein: recombinant; tags: N-terminal GST; dsDNA, one strand shown
# T1 sequence: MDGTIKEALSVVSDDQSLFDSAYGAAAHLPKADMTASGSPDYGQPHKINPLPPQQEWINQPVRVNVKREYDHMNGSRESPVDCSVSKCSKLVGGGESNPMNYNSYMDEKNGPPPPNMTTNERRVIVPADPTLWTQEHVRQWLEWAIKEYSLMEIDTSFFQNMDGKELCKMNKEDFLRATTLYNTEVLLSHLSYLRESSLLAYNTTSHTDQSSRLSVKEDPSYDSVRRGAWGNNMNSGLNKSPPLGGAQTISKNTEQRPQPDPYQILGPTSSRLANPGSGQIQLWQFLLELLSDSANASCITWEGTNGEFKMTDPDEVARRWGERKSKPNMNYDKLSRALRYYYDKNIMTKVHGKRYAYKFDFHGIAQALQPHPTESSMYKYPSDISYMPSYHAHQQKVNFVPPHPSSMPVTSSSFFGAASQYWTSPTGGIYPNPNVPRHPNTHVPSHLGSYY
# Summary of the method: (§1)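 Human transcription factors were made in yeast as GST fusions, captured on glutathione beads and barcoded with DNA. With a tag-only sample included, the pool was incubated with 200 nmole of a random double-stranded 16-mer DNA library in Tris/NaCl/DTT/glycerol buffer at room temperature for 30 min, then crosslinked with 0.1% formaldehyde after washing, ligated by proximity, amplified and sequenced. For binding signal, each hexamer's read frequency for a factor is divided by its frequency for the tag-only sample.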
# [2] = molecular target: T2, GABPA (Homo sapiens, UniProt Q06546 1-454); settings: protein: recombinant; tags: N-terminal GST; dsDNA, one strand shown
# T2 sequence: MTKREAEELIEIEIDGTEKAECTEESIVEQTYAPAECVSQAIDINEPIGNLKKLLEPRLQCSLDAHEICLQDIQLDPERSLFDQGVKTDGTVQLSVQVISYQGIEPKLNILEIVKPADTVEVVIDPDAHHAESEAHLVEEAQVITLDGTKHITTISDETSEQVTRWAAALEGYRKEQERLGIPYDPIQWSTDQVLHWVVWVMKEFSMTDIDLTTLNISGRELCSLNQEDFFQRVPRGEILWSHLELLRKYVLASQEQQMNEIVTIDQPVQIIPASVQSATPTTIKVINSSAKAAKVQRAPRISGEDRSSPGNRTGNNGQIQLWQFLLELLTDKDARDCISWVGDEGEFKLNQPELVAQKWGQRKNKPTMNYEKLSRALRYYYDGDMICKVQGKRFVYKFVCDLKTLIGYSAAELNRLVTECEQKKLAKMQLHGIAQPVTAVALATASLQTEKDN
# Summary of the method: as §1
# [3] = molecular target: T3, ERG (Homo sapiens, UniProt P11308 1-479); settings: protein: recombinant; tags: N-terminal GST; dsDNA, one strand shown
# T3 sequence: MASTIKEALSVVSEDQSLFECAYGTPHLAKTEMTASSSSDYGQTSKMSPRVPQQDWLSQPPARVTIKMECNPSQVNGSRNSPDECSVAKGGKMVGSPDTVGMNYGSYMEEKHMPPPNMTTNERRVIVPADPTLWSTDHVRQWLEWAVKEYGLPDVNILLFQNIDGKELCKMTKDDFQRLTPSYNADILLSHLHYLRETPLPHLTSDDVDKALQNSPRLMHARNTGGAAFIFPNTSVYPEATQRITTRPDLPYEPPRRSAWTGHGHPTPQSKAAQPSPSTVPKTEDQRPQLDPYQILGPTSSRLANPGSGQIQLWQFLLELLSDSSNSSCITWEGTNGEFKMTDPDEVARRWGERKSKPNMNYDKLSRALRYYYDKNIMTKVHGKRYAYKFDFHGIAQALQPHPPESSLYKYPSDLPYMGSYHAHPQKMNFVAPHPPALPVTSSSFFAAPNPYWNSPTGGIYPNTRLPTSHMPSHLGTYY
# Summary of the method: as §1
# [4] = molecular target: ELF1 (Homo sapiens, UniProt P32519 1-619); settings: protein: recombinant; tags: N-terminal GST; dsDNA, one strand shown
# Summary of the method: as §1
# [5] = molecular target: T4, EHF (Homo sapiens, UniProt Q9NZC4 1-300); settings: protein: recombinant; tags: N-terminal GST; dsDNA, one strand shown
# T4 sequence: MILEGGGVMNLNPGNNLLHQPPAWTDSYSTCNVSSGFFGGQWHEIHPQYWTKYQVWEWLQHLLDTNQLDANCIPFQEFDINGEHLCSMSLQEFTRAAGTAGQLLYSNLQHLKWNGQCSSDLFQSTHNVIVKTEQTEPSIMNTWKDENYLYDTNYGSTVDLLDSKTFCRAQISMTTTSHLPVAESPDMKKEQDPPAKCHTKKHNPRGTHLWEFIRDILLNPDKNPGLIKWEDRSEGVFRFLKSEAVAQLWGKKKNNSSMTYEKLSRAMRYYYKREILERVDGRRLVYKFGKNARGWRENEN
# Summary of the method: as §1
# [6] = molecular target: SPI1 (Homo sapiens, UniProt P17947 1-270); settings: protein: recombinant; tags: N-terminal GST; dsDNA, one strand shown
# Summary of the method: as §1
# [7] = molecular target: SPIB (Homo sapiens, UniProt Q01892 1-262); settings: protein: recombinant; tags: N-terminal GST; dsDNA, one strand shown
# Summary of the method: as §1
# [8] = molecular target: T5, ELK3 (Homo sapiens, UniProt P41970 1-407); settings: protein: recombinant; tags: N-terminal GST; dsDNA, one strand shown
# T5 sequence: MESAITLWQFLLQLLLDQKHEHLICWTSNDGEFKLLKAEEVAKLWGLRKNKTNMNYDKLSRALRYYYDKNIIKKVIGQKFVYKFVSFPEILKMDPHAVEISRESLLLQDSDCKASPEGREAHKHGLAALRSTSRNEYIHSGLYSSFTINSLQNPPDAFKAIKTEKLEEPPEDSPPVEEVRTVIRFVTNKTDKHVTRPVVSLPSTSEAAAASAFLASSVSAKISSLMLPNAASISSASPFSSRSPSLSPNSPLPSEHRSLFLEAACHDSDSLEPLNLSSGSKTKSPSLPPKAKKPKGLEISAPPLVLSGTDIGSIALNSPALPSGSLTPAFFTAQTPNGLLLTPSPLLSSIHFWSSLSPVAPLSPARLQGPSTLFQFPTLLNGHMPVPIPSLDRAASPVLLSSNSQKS
# Summary of the method: as §1
# [9] = molecular target: T6, FEV (Homo sapiens, UniProt Q99581 1-238); settings: protein: recombinant; tags: N-terminal GST; dsDNA, one strand shown
# T6 sequence: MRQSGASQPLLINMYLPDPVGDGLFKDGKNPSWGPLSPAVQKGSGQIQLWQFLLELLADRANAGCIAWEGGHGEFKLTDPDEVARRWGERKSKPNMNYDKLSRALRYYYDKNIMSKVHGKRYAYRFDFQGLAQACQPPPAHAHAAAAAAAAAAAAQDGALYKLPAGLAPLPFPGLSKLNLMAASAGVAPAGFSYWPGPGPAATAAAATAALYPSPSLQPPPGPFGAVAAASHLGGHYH
# Summary of the method: as §1
# [10] = molecular target: ETV5 (Homo sapiens, UniProt P41161 1-510); settings: protein: recombinant; tags: N-terminal GST; dsDNA, one strand shown
# Summary of the method: as §1
# [11] = molecular target: HSF1 (Homo sapiens, UniProt Q00613 1-529); settings: protein: recombinant; tags: N-terminal GST; chain copies: 3; dsDNA, one strand shown
# Summary of the method: as §1
# [12] = molecular target: T7, SPIC (Homo sapiens, UniProt Q8N5J4 1-248); settings: protein: recombinant; tags: N-terminal GST; dsDNA, one strand shown
# T7 sequence: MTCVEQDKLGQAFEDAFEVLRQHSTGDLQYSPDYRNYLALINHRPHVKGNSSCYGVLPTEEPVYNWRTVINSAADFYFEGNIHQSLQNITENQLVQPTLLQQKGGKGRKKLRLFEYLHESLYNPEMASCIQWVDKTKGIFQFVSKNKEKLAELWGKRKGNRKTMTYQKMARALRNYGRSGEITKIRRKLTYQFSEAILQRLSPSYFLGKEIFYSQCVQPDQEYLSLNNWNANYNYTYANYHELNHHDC
# Summary of the method: as §1
# [13] = molecular target: ELF4 (Homo sapiens, UniProt Q99607 1-663); settings: protein: recombinant; tags: N-terminal GST; dsDNA, one strand shown
# Summary of the method: as §1
# [14] = molecular target: T8, ELK4 (Homo sapiens, UniProt P28324-2 1-405); settings: protein: recombinant; tags: N-terminal GST; dsDNA, one strand shown
# T8 sequence: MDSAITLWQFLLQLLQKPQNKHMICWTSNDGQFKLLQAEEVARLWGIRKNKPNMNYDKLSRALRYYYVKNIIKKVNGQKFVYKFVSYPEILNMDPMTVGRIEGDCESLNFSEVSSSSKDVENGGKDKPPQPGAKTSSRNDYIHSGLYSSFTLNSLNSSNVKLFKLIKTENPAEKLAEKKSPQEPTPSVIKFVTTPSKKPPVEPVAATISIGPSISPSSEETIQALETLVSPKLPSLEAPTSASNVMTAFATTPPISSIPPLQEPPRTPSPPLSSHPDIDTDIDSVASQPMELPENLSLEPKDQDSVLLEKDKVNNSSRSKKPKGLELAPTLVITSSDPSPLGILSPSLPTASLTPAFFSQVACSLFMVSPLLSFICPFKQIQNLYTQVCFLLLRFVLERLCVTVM
# Summary of the method: as §1
# [15] = molecular target: T9, ETV2 (Homo sapiens, UniProt O00321 1-342); settings: protein: recombinant; tags: N-terminal GST; dsDNA, one strand shown
# T9 sequence: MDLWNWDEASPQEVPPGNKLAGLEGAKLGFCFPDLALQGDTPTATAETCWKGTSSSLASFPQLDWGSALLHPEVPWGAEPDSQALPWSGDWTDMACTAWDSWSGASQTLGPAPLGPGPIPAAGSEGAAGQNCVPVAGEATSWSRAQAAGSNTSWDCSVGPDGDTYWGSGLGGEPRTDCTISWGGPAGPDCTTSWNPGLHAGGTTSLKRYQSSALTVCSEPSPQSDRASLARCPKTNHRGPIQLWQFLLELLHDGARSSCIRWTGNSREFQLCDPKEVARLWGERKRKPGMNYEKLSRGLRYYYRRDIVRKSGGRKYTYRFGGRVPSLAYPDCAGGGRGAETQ
# Summary of the method: as §1
# [16] = molecular target: T10, ELF3 (Homo sapiens, UniProt P78545 1-371); settings: protein: recombinant; tags: N-terminal GST; dsDNA, one strand shown
# T10 sequence: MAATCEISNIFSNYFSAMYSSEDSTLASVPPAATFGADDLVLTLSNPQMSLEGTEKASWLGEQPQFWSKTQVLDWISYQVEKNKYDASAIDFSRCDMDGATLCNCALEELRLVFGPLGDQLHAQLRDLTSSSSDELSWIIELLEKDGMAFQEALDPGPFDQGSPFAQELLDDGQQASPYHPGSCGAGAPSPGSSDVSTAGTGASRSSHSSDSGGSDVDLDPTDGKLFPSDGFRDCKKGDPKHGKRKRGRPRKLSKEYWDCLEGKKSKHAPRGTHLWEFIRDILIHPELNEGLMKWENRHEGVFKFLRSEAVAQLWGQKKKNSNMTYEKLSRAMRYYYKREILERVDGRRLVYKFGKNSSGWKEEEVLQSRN
# Summary of the method: as §1
# [17] = molecular target: ETV1 (Homo sapiens, UniProt P50549 1-477); settings: protein: recombinant; tags: N-terminal GST; dsDNA, one strand shown
# Summary of the method: as §1
# Chain of ETV5 (P41161 whole entry): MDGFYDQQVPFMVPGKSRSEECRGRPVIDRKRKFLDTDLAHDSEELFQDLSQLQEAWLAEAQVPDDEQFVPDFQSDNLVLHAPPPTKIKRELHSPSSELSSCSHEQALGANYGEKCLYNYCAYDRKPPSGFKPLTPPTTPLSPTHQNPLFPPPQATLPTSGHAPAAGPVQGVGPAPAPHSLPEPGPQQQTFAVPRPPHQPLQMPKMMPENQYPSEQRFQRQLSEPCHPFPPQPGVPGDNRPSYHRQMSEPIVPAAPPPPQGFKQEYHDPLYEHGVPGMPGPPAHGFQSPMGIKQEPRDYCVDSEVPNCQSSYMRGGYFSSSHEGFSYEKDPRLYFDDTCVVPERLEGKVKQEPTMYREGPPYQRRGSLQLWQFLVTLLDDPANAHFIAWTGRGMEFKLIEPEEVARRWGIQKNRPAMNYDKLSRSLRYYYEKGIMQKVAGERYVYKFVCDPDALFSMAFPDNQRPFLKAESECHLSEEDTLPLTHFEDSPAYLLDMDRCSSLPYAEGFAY
# Chain of ETV1 (P50549 whole entry): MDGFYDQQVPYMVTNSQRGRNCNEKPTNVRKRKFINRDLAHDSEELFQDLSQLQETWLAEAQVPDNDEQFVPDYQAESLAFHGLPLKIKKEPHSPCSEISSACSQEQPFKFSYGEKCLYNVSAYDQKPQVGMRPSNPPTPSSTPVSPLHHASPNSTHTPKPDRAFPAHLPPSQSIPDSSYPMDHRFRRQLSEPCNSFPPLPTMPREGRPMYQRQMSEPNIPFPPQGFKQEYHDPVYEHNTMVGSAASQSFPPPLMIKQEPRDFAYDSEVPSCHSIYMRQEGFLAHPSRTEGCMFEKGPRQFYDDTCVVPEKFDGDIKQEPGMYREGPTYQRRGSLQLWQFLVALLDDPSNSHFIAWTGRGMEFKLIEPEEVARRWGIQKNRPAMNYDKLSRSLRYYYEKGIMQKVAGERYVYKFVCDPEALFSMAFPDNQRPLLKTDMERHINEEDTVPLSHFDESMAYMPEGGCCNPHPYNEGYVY
# Chain of ELF1 (P32519 whole entry): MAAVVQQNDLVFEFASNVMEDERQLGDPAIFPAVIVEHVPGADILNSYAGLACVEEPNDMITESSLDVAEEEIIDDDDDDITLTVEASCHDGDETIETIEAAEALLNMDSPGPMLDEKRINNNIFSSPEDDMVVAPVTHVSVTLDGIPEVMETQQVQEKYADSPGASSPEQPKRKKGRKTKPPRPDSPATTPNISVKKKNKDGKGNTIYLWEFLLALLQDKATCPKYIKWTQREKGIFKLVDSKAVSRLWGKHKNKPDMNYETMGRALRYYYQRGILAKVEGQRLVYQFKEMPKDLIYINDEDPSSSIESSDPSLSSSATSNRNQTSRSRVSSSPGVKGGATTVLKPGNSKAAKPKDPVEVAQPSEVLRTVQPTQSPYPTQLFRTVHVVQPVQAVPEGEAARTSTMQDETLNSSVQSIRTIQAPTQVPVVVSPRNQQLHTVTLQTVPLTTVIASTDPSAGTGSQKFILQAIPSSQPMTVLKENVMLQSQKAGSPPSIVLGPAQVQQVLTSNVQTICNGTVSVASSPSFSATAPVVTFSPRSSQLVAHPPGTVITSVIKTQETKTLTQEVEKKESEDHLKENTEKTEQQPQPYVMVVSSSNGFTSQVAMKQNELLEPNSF
# Chain of ELF4 (Q99607 whole entry): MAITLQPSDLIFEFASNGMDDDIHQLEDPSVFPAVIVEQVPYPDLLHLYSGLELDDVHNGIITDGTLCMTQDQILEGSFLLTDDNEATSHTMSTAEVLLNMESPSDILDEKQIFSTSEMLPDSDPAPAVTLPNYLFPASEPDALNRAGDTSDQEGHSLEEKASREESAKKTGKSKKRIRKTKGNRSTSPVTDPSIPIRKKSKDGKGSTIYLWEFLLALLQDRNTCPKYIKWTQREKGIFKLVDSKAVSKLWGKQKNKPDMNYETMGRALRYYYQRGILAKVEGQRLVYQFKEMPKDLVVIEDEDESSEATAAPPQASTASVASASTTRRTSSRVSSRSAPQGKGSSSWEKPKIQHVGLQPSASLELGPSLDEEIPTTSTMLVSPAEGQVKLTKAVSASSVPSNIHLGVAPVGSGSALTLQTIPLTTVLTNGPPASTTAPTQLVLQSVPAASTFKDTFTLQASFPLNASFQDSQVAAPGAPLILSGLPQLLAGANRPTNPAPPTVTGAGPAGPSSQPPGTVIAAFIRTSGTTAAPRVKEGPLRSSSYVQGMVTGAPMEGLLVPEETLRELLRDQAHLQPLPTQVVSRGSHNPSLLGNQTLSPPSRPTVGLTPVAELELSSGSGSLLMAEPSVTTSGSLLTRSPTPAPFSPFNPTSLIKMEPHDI
# Chain of HSF1 (Q00613 whole entry): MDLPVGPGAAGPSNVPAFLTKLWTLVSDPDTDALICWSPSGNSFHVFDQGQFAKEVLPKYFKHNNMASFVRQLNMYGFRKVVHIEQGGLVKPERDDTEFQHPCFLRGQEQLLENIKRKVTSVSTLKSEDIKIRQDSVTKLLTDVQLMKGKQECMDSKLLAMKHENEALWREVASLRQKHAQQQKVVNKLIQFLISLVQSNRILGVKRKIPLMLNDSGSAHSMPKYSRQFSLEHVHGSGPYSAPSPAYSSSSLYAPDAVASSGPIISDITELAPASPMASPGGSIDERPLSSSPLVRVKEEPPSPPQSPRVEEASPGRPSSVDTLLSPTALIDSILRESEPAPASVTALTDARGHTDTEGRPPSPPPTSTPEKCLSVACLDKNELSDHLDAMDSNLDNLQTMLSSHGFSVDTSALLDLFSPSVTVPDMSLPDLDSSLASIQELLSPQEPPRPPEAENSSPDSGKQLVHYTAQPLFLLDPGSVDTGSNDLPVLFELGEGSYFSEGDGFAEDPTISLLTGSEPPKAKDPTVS
# Chain of SPIB (Q01892 whole entry): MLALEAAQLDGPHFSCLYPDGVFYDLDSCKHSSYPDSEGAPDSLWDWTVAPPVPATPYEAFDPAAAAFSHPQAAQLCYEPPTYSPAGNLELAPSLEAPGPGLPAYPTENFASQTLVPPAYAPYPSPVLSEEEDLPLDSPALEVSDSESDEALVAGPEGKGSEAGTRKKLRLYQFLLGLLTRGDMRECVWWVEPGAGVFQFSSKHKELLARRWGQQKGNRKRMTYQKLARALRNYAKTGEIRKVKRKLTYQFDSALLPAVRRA
sequence,measurement,setting,value
GTTCCA,binding signal,[1],"1.12 fold enrichment (6-mer frequency, TF over GST control)"
same,binding signal,[2],"1.03 fold enrichment (6-mer frequency, TF over GST control)"
same,binding signal,[3],"1.01 fold enrichment (6-mer frequency, TF over GST control)"
same,binding signal,[4],"1.11 fold enrichment (6-mer frequency, TF over GST control)"
same,binding signal,[5],"1 fold enrichment (6-mer frequency, TF over GST control)"
same,binding signal,[6],"1.03 fold enrichment (6-mer frequency, TF over GST control)"
same,binding signal,[7],"1.1 fold enrichment (6-mer frequency, TF over GST control)"
same,binding signal,[8],"1.08 fold enrichment (6-mer frequency, TF over GST control)"
same,binding signal,[9],"1.01 fold enrichment (6-mer frequency, TF over GST control)"
same,binding signal,[10],"1.05 fold enrichment (6-mer frequency, TF over GST control)"
same,binding signal,[11],"1.79 fold enrichment (6-mer frequency, TF over GST control)"
same,binding signal,[12],"1.21 fold enrichment (6-mer frequency, TF over GST control)"
same,binding signal,[13],"1.13 fold enrichment (6-mer frequency, TF over GST control)"
same,binding signal,[14],"1.14 fold enrichment (6-mer frequency, TF over GST control)"
same,binding signal,[15],"1.06 fold enrichment (6-mer frequency, TF over GST control)"
same,binding signal,[16],"1.12 fold enrichment (6-mer frequency, TF over GST control)"
same,binding signal,[17],"1.06 fold enrichment (6-mer frequency, TF over GST control)"
